Assay [1] can be described thus: rapamycin-like changes in RPL19A-GFP expression – cell-based, S. cerevisiae, multiplex flow cytometry, primary screen (AID 1862; in the data active = percent of DMSO control GFP below about 86%;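 note: lower values mimic rapamycin by blocking the RPL19A rise seen in DMSO cells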). The note with it: S. cerevisiae RPL19A-GFP strain, flow cytometry fluorescence, 3 h; at 10 µM; stronger effect = lower value.
Assay [2] can be described thus: TOR pathway GLN3 branch reporter MEP2-GFP changes – S. cerevisiae, multiplex flow cytometry, primary screen (AID 1867).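 Note: median GFP channel fluorescence of barcode-gated MEP2-GFP cells measured by flow cytometry.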 As to conditions: S. cerevisiae MEP2-GFP strain, 3 h, at 10 µM, stronger effect = higher value, 100% means same as DMSO wells.
A short description of assay [3]: TOR pathway RTG branch CIT2 reporter changes – S. cerevisiae, GFP fusion, multiplex flow cytometry, primary screen (AID 1870;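 active = percent response above a set limit, the screen-wide mean plus 3 SD, cut at about 130% in these data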;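 note: barcoded CIT2-GFP strain pooled with four other GFP strains with rapamycin as positive control; median GFP fluorescence per well over plate mean of DMSO wells so 100% = DMSO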). As to conditions: S. cerevisiae CIT2-GFP expression, 3 h, at 10 µM, stronger effect = higher value.
Assay [4] in a line: TOR pathway LAP4-GFP level changes – S. cerevisiae, multiplex flow cytometry, primary screen (AID 1873;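 active = GFP signal, as percent of the solvent control, above the screen mean plus 3 SD, about 149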). As to conditions: S. cerevisiae LAP4-GFP expression, 3 h, at 10 µM, stronger effect = higher value. (Flow cytometry measures light scatter and fluorescence of single cells or particles in a stream.)
The nature of assay [5]: yeast AGP1-GFP level changes, GLN3 branch – cell-based, multiplex flow cytometry, S. cerevisiae, primary screen (AID 1887;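 active = GFP signal above the screen-wide mean plus 3 SD, that is over about 124.5% of the solvent control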;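 note: AGP1-GFP fusion strain of S. cerevisiae within a five-strain barcoded multiplex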). The note with it: 3 h, at 10 µM, stronger effect = higher value.
Assay [6] is described as follows: reduced mouse 2C T cell binding to pMHC/ICAM-1 vesicles – MLPCN validation set, flow cytometry, LFA-1/ICAM-1 modulator project, pilot screen (AID 2523;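 active = response below a set limit, under 55% cells CD8-positive and vesicle-bound, and CD8 cells' 90th-percentile brightness under 279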;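 for vesicle binding response: mean PE anti-B7-1 fluorescence of CD8+ cells relative to row control; 100% = QL9-loaded vesicles with DMSO vehicle in the same plate row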). As to conditions: 2C mouse CD8+ T cells, at 7 µM, stronger effect = lower value; double positive events: measured here: CD8+/vesicle+ event percentage.
In assay [7] the target is Integrin beta-1 (Homo sapiens) + Integrin alpha-4 (Homo sapiens) (UniProt P13612+P05556). The assay is described as follows: alpha4beta1 integrin LIBS antibody binding reduction – U937 cells, HUTS-21 mAb, flow cytometry, validation set, VLA-4 allosteric modulator project, pilot screen (AID 2674;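 active = inhibition above 50%, about 3 SD of the validation set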;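 note: antibody binding induced by the VLA-4 ligand LDV present at three times its Kd; 0% = LDV ligand with antibody and no compound and 100% = antibody without LDV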). The note with it: HUTS-21 LIBS mAb binding, at 6.7 µM, stronger effect = higher value, binding induced by LDV ligand.
Integrin beta-1 (Homo sapiens) + Integrin alpha-4 (Homo sapiens), sequence (P05556 whole entry, looked up): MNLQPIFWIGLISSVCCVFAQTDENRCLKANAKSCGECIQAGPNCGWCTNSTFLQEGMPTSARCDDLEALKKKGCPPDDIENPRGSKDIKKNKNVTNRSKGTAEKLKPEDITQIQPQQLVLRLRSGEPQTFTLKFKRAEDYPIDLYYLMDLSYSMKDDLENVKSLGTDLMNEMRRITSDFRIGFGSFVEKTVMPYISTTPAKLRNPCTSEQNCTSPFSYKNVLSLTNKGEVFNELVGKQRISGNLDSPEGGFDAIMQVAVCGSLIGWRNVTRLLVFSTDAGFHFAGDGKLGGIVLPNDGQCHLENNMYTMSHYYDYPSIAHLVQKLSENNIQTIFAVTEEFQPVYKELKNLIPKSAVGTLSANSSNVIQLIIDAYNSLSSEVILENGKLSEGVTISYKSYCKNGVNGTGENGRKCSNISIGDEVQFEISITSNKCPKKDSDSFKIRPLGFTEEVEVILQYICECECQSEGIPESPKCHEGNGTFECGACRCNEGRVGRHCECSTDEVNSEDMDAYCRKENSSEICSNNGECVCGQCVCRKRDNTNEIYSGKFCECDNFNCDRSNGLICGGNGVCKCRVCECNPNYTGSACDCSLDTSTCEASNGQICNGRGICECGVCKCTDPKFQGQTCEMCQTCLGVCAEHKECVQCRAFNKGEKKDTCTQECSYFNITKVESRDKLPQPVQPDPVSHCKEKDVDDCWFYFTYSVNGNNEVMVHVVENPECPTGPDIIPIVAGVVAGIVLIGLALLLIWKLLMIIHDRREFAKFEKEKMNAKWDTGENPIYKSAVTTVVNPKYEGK
Integrin beta-1 (Homo sapiens) + Integrin alpha-4 (Homo sapiens), sequence (P13612 whole entry, looked up): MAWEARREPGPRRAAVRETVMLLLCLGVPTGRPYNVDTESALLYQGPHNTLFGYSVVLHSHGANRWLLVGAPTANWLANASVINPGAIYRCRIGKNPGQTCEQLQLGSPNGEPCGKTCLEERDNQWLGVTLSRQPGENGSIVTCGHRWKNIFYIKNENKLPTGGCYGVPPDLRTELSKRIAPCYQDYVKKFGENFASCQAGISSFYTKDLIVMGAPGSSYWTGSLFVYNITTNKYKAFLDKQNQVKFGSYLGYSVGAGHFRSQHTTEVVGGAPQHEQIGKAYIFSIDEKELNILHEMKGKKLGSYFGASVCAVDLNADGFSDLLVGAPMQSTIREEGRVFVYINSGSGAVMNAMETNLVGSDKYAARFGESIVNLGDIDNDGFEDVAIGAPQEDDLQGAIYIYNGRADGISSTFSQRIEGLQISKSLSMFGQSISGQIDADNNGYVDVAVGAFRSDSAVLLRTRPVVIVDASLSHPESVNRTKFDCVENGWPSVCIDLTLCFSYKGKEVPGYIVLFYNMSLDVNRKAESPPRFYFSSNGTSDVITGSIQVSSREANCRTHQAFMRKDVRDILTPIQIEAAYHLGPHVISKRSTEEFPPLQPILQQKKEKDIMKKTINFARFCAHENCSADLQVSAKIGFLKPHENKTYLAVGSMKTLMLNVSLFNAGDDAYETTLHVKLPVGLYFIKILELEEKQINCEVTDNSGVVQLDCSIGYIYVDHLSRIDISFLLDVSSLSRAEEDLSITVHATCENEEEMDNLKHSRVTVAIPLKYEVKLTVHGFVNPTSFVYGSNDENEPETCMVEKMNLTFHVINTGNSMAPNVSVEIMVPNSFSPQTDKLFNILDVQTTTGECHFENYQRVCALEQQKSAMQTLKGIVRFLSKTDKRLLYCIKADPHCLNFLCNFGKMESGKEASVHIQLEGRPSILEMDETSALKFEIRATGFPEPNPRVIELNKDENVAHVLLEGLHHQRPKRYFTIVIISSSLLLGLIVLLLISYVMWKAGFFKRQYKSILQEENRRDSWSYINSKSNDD

Assay [8] can be described thus: calorie-restriction mimetic ROS inhibitors, yeast – validation compound set, pilot screen (AID 2706;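 active = superoxide response below 65% of plate, a cut near 3 SD across the whole screen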;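 note: yeast exposed to compound for one week at 30 degrees C before staining; 100% = mean of all compound wells on the same plate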). The note with it: S. cerevisiae aging, superoxide DHE fluorescence; at 10 µM; stronger effect = lower value.
Assay [9] has as its target Beta-adrenergic receptor kinase 1 (Homo sapiens) (UniProt P25098). The assay is described as follows: GRK2 binders displacing RNA aptamer, biochemical, validation, human GRK2, bead flow cytometry (AID 488806;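 active = aptamer binding inhibition above 30%, about 3 SD of noise from non-fluorescent compounds; inactive = inhibition at or below 30%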). As to conditions: bead-bound GRK2, FAM-aptamer displacement, at 10 µM, stronger effect = higher value.
Assay [10] addresses Beta-2 adrenergic receptor (Homo sapiens) (UniProt P07550). Description: agonist-induced loss of surface beta2AR – cell-based, FAP fluorogen, flow cytometry, validation set, pilot screen (AID 504459;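 active = percent response above 42, roughly 3 SD of non-fluorescent test compounds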;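 note: agonist-driven loss of surface beta2AR via internalization measured by FAP dye flow cytometry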). The note with it: Am2.2-beta2AR cells, at 10 µM, stronger effect = higher value.
The target in assay [11] is AP-2 complex subunit beta (Homo sapiens) (UniProt P63010). The assay is described as follows: beta-arrestin/AP2 interaction blockers – biochemical, validation set, GST-AP2 beads, flow cytometry, pilot screen (AID 504541;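 active = inhibition above 54%, about 3 SD of non-fluorescent compounds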;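 note: AP2 carries R879A mutation and is captured from E. coli lysate; bead-bound FITC arrestin peptide fluorescence measuring arrestin peptide binding to AP2; 0% = DMSO wells and 100% = excess unlabeled arrestin peptide control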). The note with it: FITC arrestin peptide, at 10 µM, stronger effect = higher value, AP2 beta2 appendage fragment, R879A mutant.
AP-2 complex subunit beta (Homo sapiens), sequence (P63010 whole entry, looked up, the tested form may be a part, one chain of several): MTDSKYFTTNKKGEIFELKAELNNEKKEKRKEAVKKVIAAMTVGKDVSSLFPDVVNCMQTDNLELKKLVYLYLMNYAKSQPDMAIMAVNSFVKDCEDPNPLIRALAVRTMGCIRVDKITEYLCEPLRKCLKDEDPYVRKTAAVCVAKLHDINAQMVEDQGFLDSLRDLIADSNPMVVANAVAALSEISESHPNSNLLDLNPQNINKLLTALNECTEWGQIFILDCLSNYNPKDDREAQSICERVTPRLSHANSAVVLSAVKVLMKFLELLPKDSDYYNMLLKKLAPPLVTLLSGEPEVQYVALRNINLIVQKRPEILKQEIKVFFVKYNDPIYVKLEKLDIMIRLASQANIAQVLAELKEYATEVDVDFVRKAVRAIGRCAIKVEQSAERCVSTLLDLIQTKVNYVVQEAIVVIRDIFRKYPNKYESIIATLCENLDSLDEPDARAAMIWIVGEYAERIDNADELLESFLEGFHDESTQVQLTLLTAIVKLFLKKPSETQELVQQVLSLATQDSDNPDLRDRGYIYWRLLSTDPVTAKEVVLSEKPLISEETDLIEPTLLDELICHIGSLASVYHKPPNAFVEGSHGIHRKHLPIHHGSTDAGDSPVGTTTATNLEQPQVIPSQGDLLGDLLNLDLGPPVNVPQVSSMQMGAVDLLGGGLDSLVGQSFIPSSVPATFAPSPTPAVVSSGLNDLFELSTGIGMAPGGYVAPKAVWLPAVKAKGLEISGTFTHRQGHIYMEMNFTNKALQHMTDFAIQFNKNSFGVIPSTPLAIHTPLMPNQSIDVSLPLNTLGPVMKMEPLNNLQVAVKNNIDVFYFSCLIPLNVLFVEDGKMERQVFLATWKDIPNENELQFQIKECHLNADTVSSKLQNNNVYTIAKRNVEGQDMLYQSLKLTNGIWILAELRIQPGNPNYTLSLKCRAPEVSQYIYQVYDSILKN
Assay [12] in a line: cytosolic pH regulators acting via V-ATPase – S. cerevisiae, pHLuorin, HTS validation (AID 504600; in the data active = response above about 15%;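 note: plate controls were DMSO for no effect and reference compound for full effect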). The note with it: V-ATPase proton transport, at 10 µM, stronger effect = higher value.
For assay [13], the system named is anti-desmoglein-3 scFv antibody binding to human DSG3. Description: blockers of pathogenic pemphigus antibody–desmoglein-3 binding – biochemical, validation compound set, bead-based, flow cytometry, pilot screen (AID 588368;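 active = binding below the plate cutoff, the plate median minus 3 SD, with a reading above zero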;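 note: signal is the median channel fluorescence of bead-bound GFP antibody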). The note with it: Protein G beads, DSG3-Fc, scFv-GFP binding, at 10 µM, stronger effect = lower value.
Assay [14] can be described thus: Nile Red efflux blockade in pump-expressing yeast – validation compound set, multiplex, phenotypic, pilot screen (AID 588506;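 active = efflux inhibition above 0.42, the validation set average plus 4 SD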;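 note: Nile Red retained in cells so higher fluorescence means more efflux inhibition; 0 = negative control wells and 1 = enniatin B 25 µM full block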). The note with it: S. cerevisiae pump-expressing triplex, Nile Red efflux flow cytometry; at 10 µM; stronger effect = higher value; the pumps come from Candida albicans.
Assay [15] deals with ATP-binding cassette sub-family B member 6 (Homo sapiens) (UniProt Q9NP58). The assay is described as follows: blockers of ABCB6-driven porphyrin uptake – K562-ABCB6 cells, flow cytometry, validation set, pilot screen (AID 588550;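 active = inhibition above the screen-wide mean plus 3 SD, about 51%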;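 note: 0% = DMSO wells and 100% = benzethonium chloride 70 µM positive control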). As to conditions: K562-ABCB6 porphyrin accumulation, 1 h, at 10 µM, stronger effect = higher value.
ATP-binding cassette sub-family B member 6 (Homo sapiens), sequence (Q9NP58 whole entry, looked up): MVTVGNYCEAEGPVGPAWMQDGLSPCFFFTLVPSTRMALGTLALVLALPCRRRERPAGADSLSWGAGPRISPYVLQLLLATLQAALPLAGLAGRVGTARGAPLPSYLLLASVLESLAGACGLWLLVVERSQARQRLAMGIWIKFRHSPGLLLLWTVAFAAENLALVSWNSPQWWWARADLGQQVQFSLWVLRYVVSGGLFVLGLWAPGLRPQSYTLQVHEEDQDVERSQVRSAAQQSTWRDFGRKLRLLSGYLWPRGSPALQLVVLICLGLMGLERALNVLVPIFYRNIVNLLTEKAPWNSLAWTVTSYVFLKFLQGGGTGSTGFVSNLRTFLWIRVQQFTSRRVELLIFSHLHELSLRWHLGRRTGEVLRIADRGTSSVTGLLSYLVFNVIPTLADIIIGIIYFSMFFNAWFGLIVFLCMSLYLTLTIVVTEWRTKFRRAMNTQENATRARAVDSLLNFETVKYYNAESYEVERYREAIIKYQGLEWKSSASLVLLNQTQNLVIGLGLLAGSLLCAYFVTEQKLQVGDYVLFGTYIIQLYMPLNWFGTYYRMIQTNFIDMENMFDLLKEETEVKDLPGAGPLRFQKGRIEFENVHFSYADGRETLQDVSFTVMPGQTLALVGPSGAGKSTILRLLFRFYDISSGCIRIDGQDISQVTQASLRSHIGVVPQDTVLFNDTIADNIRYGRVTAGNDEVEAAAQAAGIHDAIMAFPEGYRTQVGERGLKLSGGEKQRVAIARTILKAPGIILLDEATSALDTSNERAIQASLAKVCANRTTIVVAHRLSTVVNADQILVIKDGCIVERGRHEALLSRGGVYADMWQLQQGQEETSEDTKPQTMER
Assay [16] is described as follows: AML differentiation inducers, ER-HoxA9 marrow cells – cell-based, GFP/MAC1 double positive, flow cytometry, validation set, primary screen (AID 588685;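 active = differentiation response of at least 50%, scaled between solvent and reference control, from cells with both markers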;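 note: compound exposure lasts four days before antibody staining and flow analysis; 0% = DMSO wells and 100% = 5 µM fulvestrant positive control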). As to conditions: stronger effect = higher value, normalized: vehicle 0, fulvestrant 100.

Several values for one entry are separate records, joined by “and”; a condition that tells them apart may be missing. Identical values can stand only once. Inconclusive results are not listed. Activity calls are given as the source filed them.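 Rule for the calls, unless noted: active = GFP response, as percent of the DMSO control, above the screen-wide mean plus 3 SD, about 139; inconclusive = no response measured because the compound's own fluorescence interfered; inactive = the rest.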

Beta-adrenergic receptor kinase 1 (Homo sapiens), sequence (P25098 whole entry, looked up): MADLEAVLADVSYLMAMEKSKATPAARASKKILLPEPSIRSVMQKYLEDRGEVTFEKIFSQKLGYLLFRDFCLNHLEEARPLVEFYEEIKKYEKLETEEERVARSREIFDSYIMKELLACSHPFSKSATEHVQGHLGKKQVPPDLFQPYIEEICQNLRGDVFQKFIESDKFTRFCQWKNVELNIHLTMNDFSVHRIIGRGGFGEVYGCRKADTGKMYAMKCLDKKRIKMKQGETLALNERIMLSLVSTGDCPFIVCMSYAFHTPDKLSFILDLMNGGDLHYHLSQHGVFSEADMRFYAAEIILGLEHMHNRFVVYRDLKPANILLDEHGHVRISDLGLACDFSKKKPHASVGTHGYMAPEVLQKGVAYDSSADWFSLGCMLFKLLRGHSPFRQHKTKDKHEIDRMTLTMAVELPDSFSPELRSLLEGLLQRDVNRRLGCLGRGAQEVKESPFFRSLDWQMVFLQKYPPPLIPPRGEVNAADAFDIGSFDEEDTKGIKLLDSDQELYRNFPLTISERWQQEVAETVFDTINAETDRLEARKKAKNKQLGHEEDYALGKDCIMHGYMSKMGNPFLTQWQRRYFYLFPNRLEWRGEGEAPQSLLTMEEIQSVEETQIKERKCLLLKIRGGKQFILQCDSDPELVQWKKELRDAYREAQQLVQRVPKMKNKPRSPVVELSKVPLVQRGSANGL
Beta-2 adrenergic receptor (Homo sapiens), sequence (P07550 whole entry, looked up): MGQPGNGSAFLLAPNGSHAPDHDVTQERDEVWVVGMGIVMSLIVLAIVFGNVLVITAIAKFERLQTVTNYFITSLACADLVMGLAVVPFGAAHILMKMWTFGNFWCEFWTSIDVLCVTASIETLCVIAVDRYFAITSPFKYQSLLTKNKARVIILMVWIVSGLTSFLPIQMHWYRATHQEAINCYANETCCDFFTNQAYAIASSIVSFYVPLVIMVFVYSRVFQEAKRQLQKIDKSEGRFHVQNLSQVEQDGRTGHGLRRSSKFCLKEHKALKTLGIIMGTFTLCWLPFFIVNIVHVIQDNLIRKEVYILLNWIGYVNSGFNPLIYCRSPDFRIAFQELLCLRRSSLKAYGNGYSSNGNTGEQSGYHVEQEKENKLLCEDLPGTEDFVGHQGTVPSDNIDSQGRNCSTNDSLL

As a reminder, the inhibition is the change of the read-out against control, counted positive when it falls. Consider `Cc1ccccc1C(=O)NCC(=O)O`, for which, in [1], the percent of DMSO control GFP is 103% (inactive). The figures for the GFP response vs DMSO in assay [2] and in [4] were 107% (inactive) and 93.7% (inactive), respectively. For the same compound, in [3], the percent response of DMSO control is 103% (inactive). Moreover, in [5], the GFP response, % of DMSO was 105% (inactive). The double positive events in assay [6] was found to be 61.4%. In addition, the vesicle binding response in assay [6] was 130% (inactive). Also, the inhibition is 0.25% (inactive) in [7], -5.73% (inactive) in [11] and -7% (inactive) in assay [15]. Further, in [8], the superoxide response (% of plate) was 102% (inactive). Moreover, the aptamer binding inhibition in assay [9] is 5% (inactive). Moreover, the response is 2.69% (inactive) in assay [10] and 109% (active) in assay [12]. Besides, in [13], the binding (% of control) was 103% (inactive). Also, the efflux inhibition (fraction of control) in assay [14] was 0.31 (inactive). The differentiation response in assay [16] is -13.3% (inactive).
With `O=C1OC(Nc2ccc3c(c2)OCO3)c2ccccc21` (stereo not drawn), in assay [1], the percent of DMSO control GFP is 99.4% (inactive). The GFP response vs DMSO was 105% (inactive) in [2] and 114% (inactive) in [4]. Moreover, the percent response of DMSO control in assay [3] is 93.1% (inactive). In assay [5], the GFP response, % of DMSO was 97.3% (inactive). The compound also yielded a double positive events in assay [6] of 63.1%. For the same compound, the vesicle binding response in [6] is 185% (inactive). Further, the inhibition in assay [7] was -22.2% (inactive); in assay [11] it was -3.85% (inactive); in [15], -1% (inactive). Further, in assay [8], the superoxide response (% of plate) is 99.6% (inactive). Also, in assay [9], the aptamer binding inhibition was 3% (inactive). Besides, the response was 10.6% (inactive) in assay [10] and 0.82% (inactive) in assay [12]. For the same compound, in [13], the binding (% of control) was 100% (inactive). In addition, the efflux inhibition (fraction of control) in [14] was 0.02 (inactive). The differentiation response in assay [16] was 21.8% (inactive).
Take `CC(=O)OC(CC(=O)O)C[N+](C)(C)C` (stereo not drawn): the percent of DMSO control GFP in assay [1] was 100% (inactive). The GFP response vs DMSO in assay [2] was 103% (inactive); in assay [4], 92.7% (inactive). For the same compound, the percent response of DMSO control in assay [3] was 95.4% (inactive). The GFP response, % of DMSO in assay [5] was 97.6% (inactive). The double positive events in assay [6] came to 65%. Moreover, the vesicle binding response in assay [6] was 243% (inactive). Further, the inhibition was -17.1% (inactive) in assay [7], 14.1% (inactive) in assay [11] and 10% (inactive) in [15]. Moreover, the superoxide response (% of plate) in assay [8] is 103% (inactive). In addition, the aptamer binding inhibition in assay [9] was 2% (inactive). In addition, the response in [10] was -0.16% (inactive); in [12] it was -2.66% (inactive). The binding (% of control) in assay [13] is 97.1% (inactive). The efflux inhibition (fraction of control) in [14] was 0.02 (inactive). In assay [16], the differentiation response is -8.55% (inactive).
Turning to `CN(C)C(=O)Oc1cccc([N+](C)(C)C)c1`, the percent of DMSO control GFP in assay [1] was 95.7% (inactive) and 98.8% (inactive). In addition, the GFP response vs DMSO is 104% (inactive) and 109% (inactive) in assay [2]; 115% (inactive) and 112% (inactive) in [4]. For the same compound, the percent response of DMSO control in assay [3] was 100% (inactive) and 91% (inactive). In addition, the GFP response, % of DMSO in [5] is 110% (inactive) and 105% (inactive). The double positive events in [6] is 55.5% and 63.8%. Also, the vesicle binding response in assay [6] is 158% (inactive) and 4880% (inactive). The inhibition in assay [7] was -2.82% (inactive) and 3.67% (inactive); in [11], -12.1% (inactive) and 15% (inactive); in [15] it was 2% (inactive) and 4% (inactive). The superoxide response (% of plate) in [8] was 93.6% (inactive) and 108% (inactive). The aptamer binding inhibition in [9] was -3% (inactive) and 4% (inactive). Moreover, the response is -26.2% (inactive) and -0.74% (inactive) in [10]; 0% (inactive) and -1.87% (inactive) in assay [12]. Besides, the binding (% of control) in assay [13] is 106% (inactive) and 97.8% (inactive). Further, in assay [14], the efflux inhibition (fraction of control) is 0 (inactive) and -0.13 (inactive). Also, in assay [16], the differentiation response was -0.06% (inactive) and -15.2% (inactive).

The record behind these values is PubChem BioAssay.
